# Assay outcomes deposited in PubChem BioAssay by several laboratories.
# CYP2C9 inhib: inhibitors of human CYP2C9 | inhibition, % at 5 µM | CYP2C9 Supersomes, luciferin-H conversion, luminescence | hit rate 20% among 96,000 | AID 777;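 active = blocking of liver enzyme CYP2C9 beyond about 50% at 5 µM, limit read from the data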
# Target sequence (P11712 whole entry, looked up): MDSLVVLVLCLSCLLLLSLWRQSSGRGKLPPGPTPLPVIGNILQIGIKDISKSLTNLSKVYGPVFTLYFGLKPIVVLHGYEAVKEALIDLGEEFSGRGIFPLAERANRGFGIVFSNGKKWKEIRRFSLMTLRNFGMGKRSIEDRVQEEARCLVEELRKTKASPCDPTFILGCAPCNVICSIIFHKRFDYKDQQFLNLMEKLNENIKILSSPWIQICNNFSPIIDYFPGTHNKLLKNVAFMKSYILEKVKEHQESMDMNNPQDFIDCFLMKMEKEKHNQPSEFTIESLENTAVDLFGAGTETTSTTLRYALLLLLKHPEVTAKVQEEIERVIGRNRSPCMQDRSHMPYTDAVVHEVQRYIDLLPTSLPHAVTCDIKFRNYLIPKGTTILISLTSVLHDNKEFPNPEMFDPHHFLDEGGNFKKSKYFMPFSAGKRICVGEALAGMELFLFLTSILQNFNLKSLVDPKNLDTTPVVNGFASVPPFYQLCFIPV
# CYP2C9 act: increases human cytochrome P450 2C9 activity; P11712; recombinant CYP2C9, luciferin-H conversion, luminescence; active compounds read high; factor 1 = untreated enzyme, 0 = blocked; activation factor at 5 µM; hit rate 1.4% among 96,000; AID 1024;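 active = activation factor of 2 or more for CYP2C9 at a 5 µM dose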
# CYP2C19 inhib: human CYP2C19 inhibition; P33261; CYP2C19 Supersomes, luciferin-H EGE luminescence, 30 min; inhibition, % at 5 µM; hit rate 21% among 96,000;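 active = CYP2C19 inhibition above a set limit at 5 µM in the primary screen, cut at about 50% in these data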
# PostGolgi ctrl: yeast control strain growth, post-Golgi counter-screen; efflux-deficient yeast background strain, growth absorbance A615, 16 h; inhibition, % at 10 µM; hit rate 5% among 98,000; AID 738
# PostGolgi yeast: growth inhibition of a yeast mutant, post-Golgi transport screen. post-Golgi transport phenotypic cell assay. inhibition, % at 10 µM. hit rate 0.9% among 98,000. AID 739;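 note: yeast cells grown in 1536-well plates; yeast grown about 18 h at 30C before absorbance read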
# CYP2C19 act: increases human CYP2C19 enzyme activity; 96,000 tested, under 10 active; recombinant CYP2C19, luciferin-H EGE luminescence; active compounds read high; 0 = fully inhibited enzyme, 1 = untreated enzyme; activation factor at 5 µM; P33261; AID 1025;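 active = activation factor of at least 2 at 5 µM in the primary screen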
# Hits are given with their value; 0 = inactive; - = not tested or not shown. The list is not random: actives were taken first. Their share in the collection is about 32%. Cut-off read from the data, not from the text of the source, unless noted: active = inhibition above about 30%; inactive = the rest.
SMILES,CYP2C9 inhib,CYP2C9 act,CYP2C19 inhib,PostGolgi ctrl,PostGolgi yeast,CYP2C19 act
CCN(C(=O)CSc1ccc2c(c1)OCCO2)C1CCS(=O)(=O)C1 (centres undefined),0,0,0,0,0,0
O=C(CNC(=O)c1ccco1)Nc1cc(Cl)ccc1N1CCOCC1,73,0,0,0,0,0
O=C(CSc1nnc(Cc2ccccc2)o1)NCc1ccco1,0,0,0,0,0,0
O=S(=O)(NC1CCCC1)c1ccccc1Cl,-,-,-,0,0,-
O=C1N/C(=N/Nc2ccccc2)S/C1=C\c1ccccc1,67,0,53,0,0,0
COc1cc(C)ccc1OCCOCCOc1ccccc1Br,0,0,0,42,0,0
COc1ccc(N2CCN(CCNC(=O)Nc3ccc(Cl)cc3)CC2)cc1,0,0,0,0,0,0
Cc1ccc(C(C)C)c(OCc2ccc(-c3nnco3)cc2)c1,0,0,86,0,0,0
CCOC(=O)C1CCN(Cc2ccccc2C)CC1,0,0,77,0,0,0
O=C(CCSc1nnc(-c2ccco2)o1)Nc1ccccc1,0,0,79,0,0,0
Cc1cc(=O)n2cc(-c3ccccc3)nc2[nH]1,0,0,0,0,0,0
CCOC(=O)C(C)Sc1nc(-c2ccc(OC)cc2)nc2c1c(=O)n(C)c(=O)n2C (centres undefined),0,0,0,-,-,0
O=C(CSc1nn(-c2ccc(Cl)cc2)c(=S)s1)N1CCN(C(=O)c2ccco2)CC1,0,0,0,52,0,0
O=C(COC(=O)C12CC3CC(CC(C3)C1)C2)NCCc1ccccc1,85,0,53,40,0,0
Cc1occc1-c1nnc(SCC(=O)N(C)CCC#N)n1N,0,0,0,0,0,0
Cc1[nH]nc2c1C(c1ccc(Cl)cc1)C(C#N)=C(N)O2 (centres undefined),0,0,53,0,0,0
CN1CCN(CC#CCn2c3ccccc3c3ccccc32)CC1,0,0,58.9,0,0,0
COc1ccc(CCN2C(=O)C3CC(C)=C(C)CC3C2=O)cc1OC (centres undefined),0,0,0,0,0,0
C=CCSc1nnc(-c2c[nH]c3ccccc23)n1CC,0,0,79,0,0,0
COCCCNC(=O)CCn1c(=O)c2ccccc2n(CC(=O)Nc2c(C)cccc2C)c1=O,0,0,0,0,0,0
COc1ccc(S(=O)(=O)N(C)CC(=O)Nc2ccccc2SC)cc1,0,0,98,0,0,0
COc1ccccc1CN1CCN(S(=O)(=O)c2ccccc2)CC1,63.2,0,62.2,0,0,0
CC(=O)c1cccc(NC(=O)C2CCCN2S(=O)(=O)c2cccc3cccnc23)c1 (centres undefined),92.0,0,56.0,0,0,0
Cc1nn(C)c(Oc2cccc(Cl)c2)c1C(=O)Nc1ccc(F)cc1F,0,0,0,0,0,0
COc1ccc(Br)cc1CNC(=O)CCc1nc(-c2ccc(C)cc2)no1,0,0,0,0,0,0
SMILES,CYP2C9 inhib,CYP2C9 act,CYP2C19 inhib,PostGolgi ctrl,PostGolgi yeast,CYP2C19 act
CN1C(=O)N(c2ccccc2)C(Nc2nncs2)C1(C)C (centres undefined),0,0,0,0,0,0
Cc1cc(C)c2c(n1)sc1c(=O)[nH]c(SCc3ccccc3)nc12,64,0,0,0,0,0
CCOC(=O)c1ccc(NCc2nc3ccccc3n2C)cc1,0,0,0,0,0,0
CCOC(=O)CNC(=O)c1cc(C)oc1C,0,0,0,0,0,0
CCOC(=O)C1CCCN(Cc2ccccc2Cl)C1 (centres undefined),0,0,80,0,0,0
Cc1onc(-c2ccccc2)c1C(=O)Nc1cccc(C#N)c1,0,0,55,0,0,0
Cc1nc(C)n(CC(O)COc2ccc3ccccc3c2)n1 (centres undefined),0,0,70,0,0,0
COc1ccc(N(CC(=O)Nc2ccc3c(c2)OCO3)S(=O)(=O)c2c(C)nn(C)c2C)cc1,79,0,0,0,0,0
COc1ccc(Cn2ccnc2)cc1Br,88,0,92,0,0,0
COc1ccc(/C=N/NC(=O)C2CCN(c3ncc(C(F)(F)F)cc3Cl)CC2)cc1,0,0,0,0,0,0
O=C(CSc1nc2ccccc2nc1SCC(=O)N1CCOCC1)N1CCOCC1,0,0,0,0,0,0
COc1ccc(OCC(=O)NC(=S)N2CCCc3ccccc32)cc1,0,0,64.0,0,0,0
N#Cc1nc(COc2ccccc2)oc1NCCCn1ccnc1,95,0,100,0,0,0
Cc1ccc(S(=O)(=O)c2c(COC(=O)c3ccccc3Cl)c(-c3ccccc3)nn2C)cc1,70.1,0,50.2,0,0,0
COc1ccccc1-n1c(CNc2c(C)cccc2C)nnc1SCC(=O)N1CCOCC1,0,0,0,0,0,0
COc1ccc(/C=N/N=C2/NC(=O)C(c3ccccc3)(c3ccccc3)S2)cc1,82,0,0,0,0,0
c1ccc(-c2nc3cnccn3c2Nc2ccc3c(c2)OCCO3)cc1,-,-,-,0,0,-
O=C(Nc1ccn(Cc2ccccc2F)n1)c1ccc(COc2cccc(Br)c2)cc1,88,0,0,0,0,0
O=C(NCc1cccs1)c1ccc(Cl)s1,0,0,54,0,0,0
CCCCNC(=O)c1ccccc1C(=O)NCCCC,0,0,0,0,0,0
Cc1ccc(S(=O)(=O)N2CCC(C(=O)NNS(=O)(=O)c3ccc(Cl)cc3)CC2)cc1,0,0,0,0,0,0
CCCCN(C(=O)NC(=O)Nc1nc2ccc(OC)cc2s1)S(C)(=O)=O,0,0,0,0,0,0
Cc1ccc(C(=O)Nc2ccon2)cc1S(=O)(=O)N1CCCC1,0,0,58,0,0,0
CCN(CC)CCCNc1oc(-c2ccc(OC)c(OC)c2)nc1C#N,0,0,0,0,0,0
C=CCN(CC=C)S(=O)(=O)c1ccc2nc(NC(=O)C(C)C)sc2c1,93.4,0,80.8,0,0,0
SMILES,CYP2C9 inhib,CYP2C9 act,CYP2C19 inhib,PostGolgi ctrl,PostGolgi yeast,CYP2C19 act
CCOc1ccccc1OCCCOc1ccc(C)cc1Cl,0,0,0,0,0,0
O=C(CCN1CCN(c2ccc(F)cc2)CC1)Nc1ccc(F)cc1,0,0,0,0,0,0
C=CCSc1nc2c(sc3nc(C)cc(C)c32)c(=O)[nH]1,0,0,0,0,0,0
Cc1cccc(NS(=O)(=O)c2cc(C(=O)N3CCc4ccccc4C3)ccc2Cl)c1C,58,0,0,74,97,0
Cc1ccc(OCc2nc(C#N)c(NCCCn3ccnc3)o2)cc1,91,0,99,0,0,0
Cc1oc2c(C)c(O)ccc2c(=O)c1-c1cnn(-c2ccccc2)c1,0,0,0,0,0,0
Cc1ccc(CC(CC(=O)O)C(=O)NC2CCCCC2)cc1 (centres undefined),0,0,0,0,0,0
O=C(O)CCC(=O)Nc1ccc(OCC(=O)O)cc1,0,0,0,0,0,0
